According to PMC8384837, “Expanding the binding specificity for RNA recognition by a PUF domain”:

Experiments:
Experiment in all cases: yeast three-hybrid, YBZ-1, SC-Leu-His + 0.5 mM 3-AT, 4 days
Conditions in all cases: tags: N-Gal4 AD-HA kept; label: inside an RPR1-promoter hybrid RNA with tandem MS2 sites; ssRNA
[1] = target: PUM1 PUF domain R5-DFL (Homo sapiens, UniProt Q14671 828-1176, C1007D;R1008F;Q1011L)
Method in brief: (§1)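 Repeat regions from input (SC-Leu) and selection (SC-Leu-His + 0.5 mM 3-AT) plates were PCR-amplified and Illumina-sequenced after four days of growth. The cells were strain YBZ-1 with a LexA–MS2 coat fusion and a HIS3 reporter, co-expressing Pumilio-1 PUF domain libraries and matching RNA elements from a centromeric plasmid. The interaction score is the log change in variant frequency from input to selection, taken in log2 with a pseudocount of 1 for absent variants.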

[2] = target: PUM1 PUF domain R4-CLQ (Homo sapiens, UniProt Q14671 828-1176, N971C;H972L)
Method in brief: as §1

[3] = target: PUM1 PUF domain R5-HNR (Homo sapiens, UniProt Q14671 828-1176, C1007H;R1008N;Q1011R)
Method in brief: as §1

[4] = target: PUM1 PUF domain R7-GQR (Homo sapiens, UniProt Q14671 828-1176, S1079G;N1080Q;E1083R)
Method in brief: as §1

[5] = target: PUM1 PUF domain R7-EFR (Homo sapiens, UniProt Q14671 828-1176, S1079E;N1080F;E1083R)
Method in brief: as §1

[6] = target: PUM1 PUF domain R1-SPE (Homo sapiens, UniProt Q14671 828-1176, R864P;Q867E)
Method in brief: as §1

[7] = target: PUM1 PUF domain R3-FCV (Homo sapiens, UniProt Q14671 828-1176, C935F;R936C;Q939V)
Method in brief: as §1

[8] = target: PUM1 PUF domain R4-FAA (Homo sapiens, UniProt Q14671 828-1176, N971F;H972A;Q975A)
Method in brief: as §1

[9] = target: PUM1 PUF domain R4-QHK (Homo sapiens, UniProt Q14671 828-1176, N971Q;Q975K)
Method in brief: as §1

GGCUAGAACUAGUGGAUCCCCCGGCGCCCGGCGGCUCGAGCCCGGGUAAGUGUAAAUAGUCUGCAUGCCGCCGGGCGCCAUGCCUGCAGGUCGACUCUAGAAAACAUG
binding signal [1]: 3.51 log2 enrichment (interaction score)
binding signal [2]: 3.83 log2 enrichment (interaction score)

GGCUAGAACUAGUGGAUCCCCCGGCGCCCGGCGGCUCGAGCCCGGGUAAGUGUUAAUAGUCUGCAUGCCGCCGGGCGCCAUGCCUGCAGGUCGACUCUAGAAAACAUG
binding signal [3]: 4.6 log2 enrichment (interaction score)

GGCUAGAACUAGUGGAUCCCCCGGCGCCCGGCGGCUCGAGCCCGGGUAAGUUUAAAUAGUCUGCAUGCCGCCGGGCGCCAUGCCUGCAGGUCGACUCUAGAAAACAUG
binding signal [4]: 2.78 log2 enrichment (interaction score)
binding signal [5]: 2.09 log2 enrichment (interaction score)

GGCUAGAACUAGUGGAUCCCCCGGCGCCCGGCGGCUCGAGCCCGGGUAAGUGUAAAUUGUCUGCAUGCCGCCGGGCGCCAUGCCUGCAGGUCGACUCUAGAAAACAUG
binding signal [6]: 2.78 log2 enrichment (interaction score)

GGCUAGAACUAGUGGAUCCCCCGGCGCCCGGCGGCUCGAGCCCGGGUAAGUGUAAGUAGUCUGCAUGCCGCCGGGCGCCAUGCCUGCAGGUCGACUCUAGAAAACAUG
binding signal [7]: 4.56 log2 enrichment (interaction score)

GGCUAGAACUAGUGGAUCCCCCGGCGCCCGGCGGCUCGAGCCCGGGUAAGUGUAUAUAGUCUGCAUGCCGCCGGGCGCCAUGCCUGCAGGUCGACUCUAGAAAACAUG
binding signal [8]: 2.2 log2 enrichment (interaction score)

GGCUAGAACUAGUGGAUCCCCCGGCGCCCGGCGGCUCGAGCCCGGGUAAGUCUAAAUAGUCUGCAUGCCGCCGGGCGCCAUGCCUGCAGGUCGACUCUAGAAAACAUG
binding signal [5]: 2.21 log2 enrichment (interaction score)

GGCUAGAACUAGUGGAUCCCCCGGCGCCCGGCGGCUCGAGCCCGGGUAAGUGUACAUAGUCUGCAUGCCGCCGGGCGCCAUGCCUGCAGGUCGACUCUAGAAAACAUG
binding signal [9]: 3.41 log2 enrichment (interaction score)
